We go through 70 compounds from PubChem BioAssay AID1240 (Sanford-Burnham Center for Chemical Genomics, 2008).

SMILES strings stand for the structures. In all, about 50,000 compounds went through this assay and about 800 (1.6%) showed an effect of 50% or more. The full list was thinned out, with strong results kept by preference.

The target of the test is Bcl-2-like protein 10 (Homo sapiens) (UniProt Q9HD36). Briefly: TR3 peptide-Bcl-B binding displacers, biochemical primary FP assay, phenotype converters (AID 1240).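 Further: 0% = Bcl-B with tracer peptide and DMSO and 100% = tracer peptide lacking Bcl-B.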 Particulars: GST-Bcl-B / FITC-TR3 peptide fluorescence polarization; stronger effect = higher value; compound at 3.75 mg/L. (In general: Fluorescence polarisation rises when a labelled molecule tumbles more slowly, as on binding a larger partner.)
Chain of Bcl-2-like protein 10 (Homo sapiens) (Q9HD36 whole entry, looked up): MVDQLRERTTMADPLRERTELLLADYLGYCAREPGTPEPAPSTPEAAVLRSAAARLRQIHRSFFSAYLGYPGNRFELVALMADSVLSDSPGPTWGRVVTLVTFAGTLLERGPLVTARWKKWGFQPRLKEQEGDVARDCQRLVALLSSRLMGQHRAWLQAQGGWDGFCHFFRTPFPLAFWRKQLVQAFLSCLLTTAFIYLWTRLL
For the compound `O=C(O)CCC(=O)N1N=C(c2cccs2)CC1c1ccccc1Cl` (stereo not given), the displacement is -8.4%.
`Cc1cc(Cl)ccc1OCC(=O)Nc1nc2ccc(Cl)cc2s1`: the displacement turned out to be -7.8%.
As for `COc1cccc(-n2c(O)c(/C=C3\C=c4ccccc4=N3)c(=O)[nH]c2=O)c1`, the figure is -0.4%; as for `COc1ccc(Br)cc1C(=O)Nc1cccc(-c2nc3cc(C)ccc3o2)c1C`, 20.2%.
As to `O=C1S/C(=C\c2ccc(Br)o2)C(=O)N1c1ccc(Cl)c(Cl)c1`, the displacement stood at -3.9%.
As for `O=C(Nc1nc2ccc(Br)cc2s1)c1cccs1`, the displacement is -3.7%.
As to `COc1ccccc1-c1coc2cc(OC(=O)c3cccc(Cl)c3)ccc2c1=O`, the displacement came to 6.5%.
Consider `COc1ccc(N2C(=O)/C(=C\c3cc(OC)ccc3OC)SC2=S)cc1`, for which the displacement amounted to 28.3%.
The result for `O=C(Cc1ccc(Cl)cc1)Nc1ccc2c(c1)OCCO2` reads 0.4%; that for `Cc1ccc(S(=O)(=O)N2CCCCCC2)cc1`, -12.9%.
As for `COc1ccc(C(=O)NNC(=O)c2cccc(C)c2O)cc1OC`, the figure is -1.1%; as for `Cc1n[nH]c(C)c1Sc1ccccc1N=Cc1cc(Cl)cc([N+](=O)[O-])c1O`, 117%.
In the case of `CCOc1ccc(C(=O)Nc2ccc(O)c(-c3nc4ccccc4s3)c2)cc1Cl`, the displacement was 6.3%.
Consider `COc1ccc(N2C(=O)/C(=C/c3ccc(-c4ccc(C(=O)O)cc4)o3)C(=O)NC2=S)cc1`, for which the displacement came to -28.2%.
Regarding `Cc1cc(C)cc(N2C(=O)NC(=O)/C(=C\c3ccc([N+](=O)[O-])o3)C2=O)c1`, the displacement was -3.8%.
The result for `Cc1ccc(NC2C=CS(=O)(=O)C2)cc1C` (stereo not given) reads 6.7%; that for `O=c1c2c(nc3cc(-c4ccc(I)cc4)[nH]n13)CCS2`, 97.5%; that for `CCOc1ccc(/C=C/C(=O)c2ccc(F)cc2)cc1`, -0.4%.
For `CN1CCc2c(sc3c2C(=O)NC(c2ccc(Cl)s2)N3)C1` (stereo not given), the displacement was 4%.
For `N#C/C(=C\c1cn(CC(=O)Nc2ccccc2)c2ccccc12)C(=O)Nc1ccc(F)cc1`, the displacement came out at -30.3%.
The result for `CCCOc1cccc(C(=O)Nc2ccc3c4c(cccc24)CC3)c1` reads 88.7%; that for `Cc1cc2nc(-c3cc(NC(=O)COc4ccc([N+](=O)[O-])cc4)ccc3O)oc2cc1C`, 0.2%.
`COc1cccc2cc(-c3nc(-c4ccc(C)c(C)c4)cs3)c(=O)oc12`: the displacement was 80.5%.
As for `O=C(COc1ccc(C=C2C(=O)NC(=O)NC2=O)cc1)NCCc1ccccc1`, the figure is 82.5%; as for `CNC(=O)c1c(-c2ccccc2)oc2ccc(O)cc12`, 10.3%.
As for `CCOc1ccccc1C(=O)NCCc1nc2ccccc2[nH]1`, the figure is 4.7%.
For `CCC1=NN2C(=N)/C(=C/c3ccc(-c4ccc([N+](=O)[O-])cc4OC)o3)C(=O)N=C2S1`, the displacement worked out at 4.4%.
The result for `CCCCN1C(=O)/C(=C/C=C/c2ccccc2)SC1=S` reads -0.6%.
In the case of `Nc1ccc2[nH]nc3c2c1C(=O)c1ccccc1-3`, the displacement amounted to 104%.
The result for `COc1ccccc1NC(=O)c1ccc(Oc2ccc(C(=O)Nc3ccccc3OC)cc2)cc1` reads -1.8%.
The result for `O=C(COc1ccc([N+](=O)[O-])cc1)Nc1cc(-c2nc3ccccc3s2)ccc1Cl` reads 9%; that for `O=C(O)CCC(=O)Nc1ccc2nn(-c3ccccc3)nc2c1`, 3.6%; that for `CCOc1cc(C2CC(=O)NC(C)=C2C(=O)OC)cc(Br)c1OC` (stereo not given), 10.6%.
In the case of `O=C1S/C(=C/c2ccc(-c3ccc([N+](=O)[O-])cc3Cl)o2)C(=O)N1c1ccccc1`, the displacement was 47.4%.
Regarding `Cc1ccc(S(=O)(=O)Nc2ccccc2C(=O)Nc2ccccc2)cc1`, the displacement is 9.6%.
The result for `COc1ccc(OC)c(CN2CCN(S(C)(=O)=O)CC2)c1` reads -14%; that for `O=C1S/C(=C/c2ccc(-c3ccc(F)cc3)o2)C(=O)N1c1ccccc1`, 12.2%; that for `COc1cc(/C=C2/SC(=S)N(C)C2=O)ccc1OCc1ccc(Br)cc1`, 88.9%.
The result for `O=C1NN(c2ccccc2)C(=O)/C1=C/c1ccc(-c2ccccc2Cl)o1` reads -13.5%; that for `CCOc1ccccc1NC(=O)/C=C/c1ccc(Cl)cc1`, 11.4%; that for `COc1ccc(/C=C2/Sc3ccccc3C2=O)cc1[N+](=O)[O-]`, -5.3%.
Turning to `CCOc1ccc(NC(=O)c2c(N)sc(-c3ccccc3)c2C)cc1`, the displacement is -0.3%.
As for `O=C(Cc1ccccc1)Nc1ccc(Cl)c(-c2nc3cc(Cl)ccc3o2)c1`, the figure is -37.9%; as for `COc1ccc(C(=O)CC(Nc2ccc([N+](=O)[O-])cc2)c2ccc(Cl)cc2)cc1` (stereo not given), -4.2%; as for `CSc1ccccc1NC(=O)CSc1nc2ccccc2o1`, 18.9%.
Take `Cc1ccc(C(=O)NC(NC(=S)Nc2cccc3ccccc23)C(Cl)(Cl)Cl)cc1` (stereo not given): the displacement stood at 54.9%.
The result for `CCOC(=O)C(CCOCCOc1c(C)cc(Cl)cc1C)C(=O)OCC` reads -9.7%; that for `Cc1cc(C=C2C(=O)NC(=S)NC2=O)c(-c2ccccc2)n1-c1ccccc1`, 162%.
The result for `O=c1oc2c(CN3CCOCC3)c(O)ccc2cc1-c1nc2ccccc2[nH]1` reads 139%; that for `CC(=O)c1ccc(NC(=O)c2cnccn2)cc1`, 37.3%; that for `O=C(COc1ccc2ccccc2c1)NCC1CCCO1` (stereo not given), 12.6%.
Consider `O=C1CC(c2ccccc2)CC(O)=C1C=NCc1ccc2c(c1)OCO2` (stereo not given), for which the displacement is -2.5%.
Take `Nc1nc2nc(C(F)(F)C(F)(F)C(F)(F)C(F)(F)F)cc(=O)n2[nH]1`: the displacement is -1.7%.
As for `O=C1/C(=C/c2ccccc2)SC(=S)N1c1ccccc1Cl`, the figure is -7.4%; as for `Cn1c(-n2c(CCCN3C(=O)c4ccccc4C3=O)nc3ccccc3c2=O)nc2ccccc21`, 35.4%.
The result for `Cc1ccc(CNC(=O)C(C)Oc2ccc(Cl)cc2Cl)cc1` (stereo not given) reads -12.1%; that for `O=c1/c(=C/c2ccccc2OCc2ccccc2F)sc2nc3ccccc3n12`, 12.4%; that for `Cc1cc(C=C2C(=O)c3ccccc3C2=O)c(C)n1-c1ccc(Cl)cc1`, 100%.
The result for `O=C1OC(c2ccccc2F)=N/C1=C\c1cccc2ccccc12` reads 78.4%; that for `CCOc1ccc(/C=C2\C(=O)NC(C)=C2C(=O)OC)cc1`, 10.8%; that for `COc1ccc(C2C(C(=O)OC(C)C)=C(C)N=c3s/c(=C\c4cc(OC)ccc4OC)c(=O)n32)cc1` (stereo not given), 6.4%.
On to `CCc1ccc2oc(-c3cccc(NC(=O)c4ccc5c(c4)OCCO5)c3)nc2c1`, for which the displacement came to 0.9%.
`O=C(O)CCCCCN1C(=O)C(=O)/C(=C(/O)c2ccccc2)C1c1ccc([N+](=O)[O-])cc1` (stereo not given): the displacement is -3.9%.
Take `O=C1c2cccc3c(N4CCNCC4)ccc(c23)C(=O)N1c1ccc(Cl)cc1`: the displacement turned out to be 101%.
The result for `O=C1/C(=C\c2ccc(-c3ccc([N+](=O)[O-])cc3Br)o2)Sc2ccccc21` reads -17.8%; that for `O=C(O)CCCCCCCCCCN1C(=O)/C(=C/c2cccc(Br)c2)SC1=S`, -3.4%.
The result for `CCOc1ccc(NC(=O)c2cc3cc(OC)ccc3oc2=O)cc1` reads 13.8%; that for `COc1cccc(C2C(C(=O)Nc3ccccc3)=C(C)N=c3s/c(=C\c4ccc(N(C)C)cc4)c(=O)n32)c1` (stereo not given), 73.6%.
Regarding `COc1cc(/C=C2\C=C(c3ccc(Br)cc3)OC2=O)c([N+](=O)[O-])cc1OC`, the displacement was found to be 55%.
The result for `O=c1nc(/C=C/c2cccc3ccccc23)cc(C(F)(F)F)[nH]1` reads 49.7%.
